Our source for the growth values is PubChem BioAssay (NCI).

The panel holds about 83,000 compounds, 20% with a hit somewhere; the sample as a whole holds those more often.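 Plates (96-well) were seeded with cells, treated with compound at one concentration, and incubated for 48 hours before percent growth was determined.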 Values without a mark were called inactive. Calls of active or inactive are those of the source.

The test system of this assay is ACHN renal. As to the kind of experiment: NCI-60 one-dose screen, 48 h (100 = growth as untreated, 0 = no growth, -100 = all killed). To be noted: 10 µM unless noted. On the procedure:
Growth inhibition of the ACHN human tumor cell line is measured as a screen for anti-cancer activity. Cells are grown in 96 well plates and exposed to the test compound for 48 hours. Compounds are tested at a single concentration, which is 10^-5 M for most compounds. The reported endpoint is percent growth (GI% or GIPRCNT), where numbers from 0 - 100% represent growth inhibition, and numbers from -100% - 0 represent cell death. For example, a value of 40 represents 60% growth inhibition. A value of 0 means no net growth occurred over the course of the experiment. A value of -40 indicates 40% of cells at the beginning of the experiment died by the end of the experiment. A value of -100 means all cells are dead at the end of the experiment.
NCI-60 Human Tumor Cell Lines Screen was performed using the standard one-dose NCI protocol, which is described in more detail at https://dtp.cancer.gov/discovery_development/nci-60/default.htm.
Compounds with GIPRCNT values below 10 were considered active. Activity score was based on GIPRCNT using the following formula: […]
Score is 0 for GIPRCNT values of 100 or above, 50 for GIPRCNT values of 0, and 100 for GIPRCNT values of -100.
As to `CCN(CC)CCCCCCNc1cccc2cc(Br)cnc12`, the growth was 104%.
As for `O=C(Nc1ccc(Oc2ccc(F)cc2)c(Cl)c1)c1cnccn1`, the figure is 94.1%; as for `C#C[C@]1(O)CC[C@H]2[C@@H]3CC=C4c5nc(N)sc5CC[C@]4(C)[C@H]3CC[C@@]21C`, 79.6%; as for `C=C(C)[C@@H]1CC[C@]2(COCCCN)CC[C@]3(C)[C@H](CC[C@@H]4[C@@](C)(CCCNCCCN)[C@H](C(=C)C)CC[C@]43C)[C@@H]12`, -67.5% [100 µM] (active).
As for `O=C(CSc1nccc(Nc2ccc(S(=O)(=O)Nc3ccccn3)cc2)n1)c1ccc(Cl)cc1`, the figure is 89.8%.
The value for `Cc1ccc2c(c1)/C(=N\N=C/c1cn(C(C)C)c3ccccc13)C(=O)N2` was 55.4%; that for `CC(C)c1ccc(/C=N/N=C(N)N)cc1` was 83.2%.
On to `O=C1/C(=C\c2cccn2Cc2ccccc2)c2ccccc2N1c1c(Cl)cccc1Cl`, for which the growth was 53.7%.
For the compound `COc1ccc2nc3cc(Cl)ccc3c(Nc3ccc(O)c(CN4CCCC4)c3)c2c1`, the growth is -38.9% (active).
As for `O=S(=O)(NCCNc1nccc(-c2c(-c3cccc(F)c3)nc3occn23)n1)c1ccc(C(F)(F)F)cc1`, the figure is 87.7%; as for `COc1c(B(O)O)cccc1-c1nc2ccc3[nH]ncc3c2c2c1CCC2`, 36.4%; as for `COC(=O)[C@]1(C)CC[C@]2(C)CC[C@]3(C)C(=CC(=O)[C@@H]4[C@@]5(C)CCC(=O)NC(C)(C)[C@@H]5CC[C@]43C)[C@@H]2C1`, -39.8% [100 µM] (active).
Take `CCc1cccc(Cl)c1`: the growth is 98.9%.
Regarding `COC(=O)c1cc(O)c2c(c1C(=O)OC)C[C@H]1[C@@H]3CC=C4C[C@@H](O)CC[C@]4(C)[C@H]3CC[C@]21C`, the growth was 39.9%.
Take `Cn1cc(-c2nnc(-c3cn(C)c4ncc(Br)cc34)s2)c2cc(Br)ccc21`: the growth is 94.2%.
The value for `COc1cc2c(c(Br)c1N)-c1cc(Br)c(N)cc1C2=O` was 57.6%; that for `CCn1cc(-c2[nH]c(=S)ncc2-c2ccc(Cl)cc2)c(-c2ccc(Br)cc2)n1` was 91.1%.
For `O=C1Nc2ccccc2/C1=C/C(=O)c1ccc(N2CCCC2)cc1`, the growth was 30.7%.
The value for `O=C(NCCCCCCCNC(=O)OCc1ccc2c(Cl)cc(Cl)c(O)c2n1)OCc1ccc2c(Cl)cc(Cl)c(O)c2n1` was -99.9% (active); that for `C=C(C)[C@@H]1CC[C@]2(C(=O)O)CC[C@]3(C)[C@H](CC[C@@H]4[C@@]5(C)C/C(=C/c6ccco6)C(=O)C(C)(C)[C@@H]5CC[C@]43C)[C@@H]12` was -89.8% [100 µM] (active); that for `COC(=O)[C@H](CC(C)C)NC(=O)NC(=O)NC(=O)CI` was 37%.
The value for `COc1ccc(C(=O)CSc2nnc(-c3cc(-c4ccccc4)nc4ccccc34)o2)cc1` was 108%.
The value for `Cc1ccc(-c2cc(O)c(-c3ccc(C)cc3C)cc2O)c(C)c1` was 73.2%; that for `N#CC1C(=O)NC(c2ccccc2[N+](=O)[O-])c2sc3c(F)cccc3c21` (stereo not given) was 65.8%; that for `c1nc(N2CCOCC2)c2[nH]ccc2n1` was 109%.
For the compound `COc1cc(-c2nc(SCCC(C)C)nc(Nc3ccccc3)c2C#N)cc(OC)c1OC`, the growth was 94%.
As for `O=C(Nc1cccc(F)c1)c1cc(=O)[nH]c2cc(Br)ccc12`, the figure is 57%; as for `COc1c(C(C)=O)c(OCCCCOc2c(C(C)=O)c(OC)c3ccoc3c2OC)c(OC)c2occc12`, 75.7%.
The value for `Nc1cc(N)c(N=Nc2ccc(S(=O)(=O)O)cc2)cc1N=Nc1ccc(-c2ccc(N=Nc3ccc(O)c(C(=O)O)c3)cc2)cc1` was 99.8%.
For the compound `Cc1ncc(C(=O)Nc2ccc(CN3CCN(C)CC3)c(C(F)(F)F)c2)cc1C#Cc1c(N)ncc2ccc(C#N)cc12`, the growth is 12.3%.
The value for `CCOC(=O)c1sc2nc(-c3cc(OC)c(OC)c(OC)c3)nc(N3CCOCC3)c2c1C` was 33.6%; that for `Cc1cc(C)c(S(=O)(=O)/N=c2/n(-c3ccccc3)nc3n2CCN3C2=NCCN2)c(C)c1` was 90%; that for `Brc1ccc(-c2nnc3c4[nH]ccc4ncn23)cc1` was 78.7%.
The value for `COc1ccc2nc3c(cc2c1)C(=O)CC(C(F)(F)F)C3` (stereo not given) was 49.2%; that for `O=C(CCN1CCCCC1)c1ccc(Cl)cc1` was 110%; that for `COc1ccc(-c2nc3ccccn3c2/C=C/C(=O)c2cc(OC)c(OC)c(OC)c2)cc1OC` was 19.9%.
The value for `CC1(C(=O)O)CCC(N)(C(=O)O)C1(C)C` (stereo not given) was 116%; that for `CCCCCC1CCCCN1C(=O)OCCCC` (stereo not given) was 104%; that for `CC(C)C1=NOC(=O)C1=Cc1cn(-c2cccnc2)nc1-c1ccccc1` was 99.2%.
Regarding `CNC(=O)c1cc(Oc2ccc3nc(NC(=O)c4ccc5ncccc5c4)sc3c2)ccn1`, the growth was 102%.
